ELG1 repair inh = blocks ELG1-dependent DNA repair in HEK293T cells; HEK293T ELG1-luciferase reporter, luminescence, 16 h; DNA damage induced by 5-fluorouridine; Potency, µM (top dose mostly 46.1 µM), most hits filed as inhibitors; actives 2.3% (n = 330,000); AID 504467; note: nearly all actives have a fitted effect of over 55% in size
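DMSO vehicle served as the neutral condition. Each well held 2,000 cells given 5-fluorouridine plus compound; after 16 hr at 37 °C/5% CO2, ONE-Glo was added and luciferase measured 30 min later.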
ALOX12 inh = blocks human arachidonate 12S-lipoxygenase | Potency, µM (top dose mostly 108 µM), usual class: inhibitors | actives 1.1% (n = 580,000) | AID 1671190 | purified 12hLO, xylenol orange hydroperoxide absorbance
Target sequence (P18054 whole entry, looked up): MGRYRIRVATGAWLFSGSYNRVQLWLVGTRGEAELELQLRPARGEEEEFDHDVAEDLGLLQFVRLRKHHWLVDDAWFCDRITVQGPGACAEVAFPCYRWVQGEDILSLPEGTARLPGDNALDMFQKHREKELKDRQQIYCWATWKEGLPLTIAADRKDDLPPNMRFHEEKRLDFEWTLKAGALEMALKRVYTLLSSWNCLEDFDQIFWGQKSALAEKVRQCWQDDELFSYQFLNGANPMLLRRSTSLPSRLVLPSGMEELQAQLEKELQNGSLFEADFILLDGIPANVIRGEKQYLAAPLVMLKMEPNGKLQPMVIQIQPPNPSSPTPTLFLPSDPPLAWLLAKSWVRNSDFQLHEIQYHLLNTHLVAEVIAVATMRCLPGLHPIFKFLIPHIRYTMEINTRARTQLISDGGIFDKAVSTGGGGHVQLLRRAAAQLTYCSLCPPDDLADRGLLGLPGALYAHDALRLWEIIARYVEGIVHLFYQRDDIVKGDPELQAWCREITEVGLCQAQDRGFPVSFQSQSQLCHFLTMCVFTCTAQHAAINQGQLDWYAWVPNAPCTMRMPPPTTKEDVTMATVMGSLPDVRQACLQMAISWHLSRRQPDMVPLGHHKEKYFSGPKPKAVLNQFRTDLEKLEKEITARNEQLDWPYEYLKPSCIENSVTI
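Hydroperoxide product was detected by ferrous iron/xylenol orange as the 573 to 405 nm absorbance ratio. Arachidonic acid at 40 uM (final) was turned over for 30 min at room temperature by 150 nM human 12hLO, pH 7.0 Hepes buffer, after 15 min compound preincubation.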
RORgamma inh = inhibitors of mouse ROR gamma transcriptional activity. Drosophila S2 Gal4-RORgamma UAS-luciferase reporter, 20 h. Potency, µM (highest dose often 53.6 µM), usual class: inhibitors. actives 5.4% (n = 310,000). AID 2551; note: nearly all actives have a fitted effect of over 60% in size
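Using a luciferase readout, inhibitors were identified by reduced reporter activity in Drosophila cells coexpressing a copper-inducible Gal4–ROR gamma fusion and UAS-driven Photinus luciferase, incubated 20 hr after 700 uM copper sulfate.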
VP16 counter = inhibits Gal4-VP16 luciferase reporter, ROR gamma counter-screen; Drosophila S2 Gal4-VP16 UAS-luciferase, luminescence, 20 h; actives 3.5% (n = 310,000); Potency, µM (highest dose often 53.6 µM), actives largely listed as inhibitors; AID 2546;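 note: Gal4-VP16 expression switched on by copper sulfate through the metallothionein promoter; nearly all actives have a fitted effect of over 50% in size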
DT40 TDP1 no CPT = qHTS for Inhibitors of human tyrosyl-DNA phosphodiesterase 1 (TDP1): qHTS in cells in absence of CPT | DT40 Tdp1-/- hTDP1 cells, no CPT, ATP luminescence, 48 h | Potency, µM (series often up to 46.2 µM), usual class: inhibitors | actives 15% (n = 420,000); note: nearly all actives have a fitted effect of over 55% in size
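Cells were dispensed at 400 per well, compounds added by pin tool, plates incubated ≥48 hr at 37 °C, then CellTiter-Glo added for 30 min at room temperature before luminescence reading. Line: DT40 Tdp1-/- complemented with hTDP1; camptothecin omitted.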
TDP1 cell CPT = growth inhibition of DT40 Tdp1-/-;hTDP1 cells with camptothecin (screen for TDP1 inhibitors); Potency, µM (series often up to 46.2 µM), usual class: inhibitors; actives 12% (n = 420,000); chicken DT40 Tdp1-/-;hTDP1 cells + 20 nM CPT, ATP luminescence, 48 h; AID 686979; note: nearly all actives have a fitted effect of over 55% in size
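Chicken DT40 Tdp1-/- cells stably complemented with human TDP1 were seeded at 400 cells/well in medium containing 20 nM camptothecin, exposed to pin-transferred compounds, and grown at 37 °C for at least 48 hr. Viability was read as ATP luminescence.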
A number is an active result; – = inactive; ? = inconclusive; · = no result given; [ ] = dose if it differs, or a comment. Rows were chosen to be rich in hits. Some 15% of all compounds tested hit in one or more screens of this group. Calls come from the whole dose curve; as a rule, active = well fitted curve in the direction sought with a large enough effect; inconclusive = small, poorly fitted or top-dose-only effect, or another doubt; inactive = no such curve, though single readings can be large; an effect the other way counts as inactive or inconclusive.

SMILES	ELG1 repair inh	ALOX12 inh	RORgamma inh	VP16 counter	DT40 TDP1 no CPT	TDP1 cell CPT
CCN1C(=O)[C@@H]2[C@@H](c3ccc(-c4ccc(Cl)c(Cl)c4)cc3)N3CCCC[C@@]3(C(=O)OC)[C@@H]2C1=O	–	–	·	·	16.4µM	18.4µM
O=C(c1n[nH]c(=O)c2ccccc12)N1CCN(S(=O)(=O)c2ccc3ccccc3c2)CC1	·	–	·	·	·	·
COCc1cccc(-c2csc(C(C)(O)c3cccc(OC)c3)n2)c1 (configuration not stated)	·	?	·	·	?	13µM
N#Cc1nc(COc2ccc3c(c2)OCO3)oc1N1CCCCCC1	·	–	·	·	·	·
CC[C@H](C)[C@H]1CNC(=S)N1CC1CCN(CCC23CC4CC(CC(C4)C2)C3)CC1	·	–	·	·	16µM	?
NC(=O)C1(c2nc(COc3ccccc3)nn2-c2ccc3c(c2)OCO3)CC1	·	–	·	·	·	·
Cc1cnnn1-c1ccc(C(=O)CCl)cc1	–	?	–	–	2.6µM	2.3µM
C#Cc1ccc([C@@H]2C=C(C(=O)Nc3ccccc3)O[C@H](OCC)[C@H]2CCCO)cc1	?	–	–	–	13µM	16µM
O=[N+]([O-])c1ccc(S(=O)(=O)Nc2ccccc2-n2cccn2)cc1	·	–	·	·	·	·
Cc1ccc(OCCN(C)C(=O)NCc2ccccc2)cc1	·	–	·	·	·	·
CC1=C(c2ccc(C)c(C)c2)S(=O)(=O)N=C1N1CCN(c2cccc(C)c2)C(C)C1 (configuration not stated)	·	–	·	·	10.3µM	18.4µM
Cn1c(N)c(C(=O)COC(=O)c2cc(-c3ccco3)nc3ccccc23)c(=O)n(C)c1=O	11.6µM	?	?	–	16.4µM	20.6µM
O=C(Nc1ccc(Cl)c(C(F)(F)F)c1)NC1CC2CCCC(C1)N2C1CC1 (configuration not stated)	·	–	·	·	11µM	11µM
Cc1ccccc1-c1cccc([C@@H]2C[C@H]3[C@H](CON3C)CN2S(=O)(=O)c2ccccc2C)c1	·	–	·	·	20.6µM	?
CCOc1cccc(NC(=O)c2cccc(C)c2)c1	·	–	·	·	·	·
C=CCOc1ccccc1NC(=O)Cc1ccccc1	·	–	·	·	·	·
COC[C@@H]1CN(S(=O)(=O)c2cccc(C)c2)C[C@H]1c1nc(C)no1	·	45µM	·	·	·	·
CCOc1ccc(-n2nnc(C(=O)Nc3cccc(C)c3C)c2N)cc1	·	–	·	·	·	·
O=C(c1cccnc1Cl)N(Cc1ccccc1)Cc1ccccc1	?	–	–	?	9.2µM	?
O=C(CSc1nnc(-c2ccc3c(c2)OCO3)o1)Nc1ccc2c(c1)OC1(CCCC1)O2	·	–	·	·	·	·
N=C(N)COc1ccc(Cl)c(Cl)c1	·	–	·	·	·	·
COc1ccc(-c2csc3ncnc(N4CCN(c5ccccc5O)CC4)c23)cc1	?	·	?	?	16µM	?
CCc1ccc(-n2c(Cn3nc(C(F)(F)F)cc3C)n[nH]c2=S)cc1	–	?	4µM	?	–	–
Cc1ccc2cc(CCNC(=O)c3cccs3)c(=O)[nH]c2c1	?	–	–	–	?	–
CCOc1ccc(NC(=O)CN(C)C(=O)c2cc(C)nc3ccccc23)cc1OCC	?	–	·	·	?	–
O=c1c2ccccc2c(C=NCCCN2CCOCC2)c(O)n1Cc1ccccc1	–	–	–	–	?	18µM
CC(C)COc1ccc(C(=O)Nc2ccc3oc(=O)ccc3c2)cc1	·	–	·	·	·	·
COc1ccc(CNc2nc3c(c(=O)n(Cc4ccc(F)cc4)c(=O)n3C)n2C)cc1	18.4µM	–	–	–	?	?
CCOC(=O)N1CCN(C(=O)c2nn(-c3cc(OC)cc(OC)c3)c(=O)c3ccccc23)CC1	?	·	?	–	·	·
COC(=O)c1ccc(CCNC(=O)c2nccnc2N)cc1	·	–	·	·	·	·

Assay outcomes (PubChem BioAssay)
